Compounds with a hit are over-represented: about 2% of the library has one in this group of screens.
ARNT-TACC3 inh: disruptors of human ARNT/TACC3 interaction; Q9Y6A5; AlphaScreen His-ARNT PAS-B/GST-TACC3 binding, luminescence; TACC3 fragment carries E629A point mutation; inhibition, % at 9.99 µM; actives 0.66% (n = 390,000); AID 623870;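 active = mean inhibition of replicates at least 50% and at least half of replicates each reaching 50%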;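 note: 0% = complete ARNT plus TACC3 wells and 100% = ARNT alone without TACC3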
Neddyl block: blocks human cullin neddylation; inhibition, % at 25 µM; P61081+Q13564; TR-FRET cullin neddylation, biochemical; actives 0.58% (n = 360,000); in the data active = inhibition above about 36%
sPLA2-III inh: Blocks human group III sPLA2 activity; QFRET BODIPY PC-A2 liposome hydrolysis, fluorescence; inhibition, % at 12.2 µM; actives 0.56% (n = 370,000); AID 743126;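 active = inhibition above mean plus 3 SD of compounds lying within the high and low control bounds, cut at about 19% in these data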;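 note: 0% = median of test compound wells and 100% = no enzyme DMSO wells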
NadD block: blocks S. aureus nicotinate mononucleotide adenylyltransferase; inhibition, % at 20 µM; actives 0.78% (n = 360,000); purified NadD enzyme, colorimetric absorbance read-out; in the data active = inhibition above about 26%
DAGLB inh: diacylglycerol lipase beta (human) inhibition; actives 0.059% (n = 340,000); inhibition, % at 5.17 µM; HEK293T DAGLB membrane lysate, EnzChek fluorogenic substrate; in the data active = inhibition above about 34%;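 note: 0% = enzyme with vehicle and 100% = wells lacking enzyme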
Starred values were filed as active, the others as inactive; . = not tested or not shown; + = active, no number.

SMILES	ARNT-TACC3 inh	Neddyl block	sPLA2-III inh	NadD block	DAGLB inh
Cc1ccc(C)c(-n2c(SCC(=O)N3CCCC3)nnc2-c2ccccn2)c1	46*	5	2	-3	0
O=C1NCC2=C1C(c1ccccc1)Nc1ccccc1N2 (configuration not stated)	+	3	-8	11	6
C[C@@H]1CN([C@@H](C)CO)C(=O)c2cc(NS(=O)(=O)c3cccs3)ccc2O[C@@H](C)CCCCO[C@@H]1CN(C)Cc1ccc(C(F)(F)F)cc1	2	.	.	.	.
O=C(O)c1ccc(Cl)c(S(=O)(=O)N2CCCC2)c1	-4	3	3	-7	0
O=C1C(=O)c2cccnc2-c2ncccc21	.	-36	-9	40*	.
Cc1cc2nc3s/c(=C/c4ccc(-c5ccccc5C(=O)O)o4)c(=O)n3c2cc1C	-1	-21	3	16	-3
COC(=O)C1=CN(Cc2ccc(F)cc2)C=C(C(=O)OC)C1c1cc(OC)c(OC)c(OC)c1	-32	.	0	0	-3
COc1ccc(/C=N/NC(=O)c2cc[n+]([O-])cc2)cc1O	72*	-24	2	2	-1
CCOc1cccc(-c2nn(-c3ccccc3)cc2/C=C(/C#N)C(=O)NCCCn2ccnc2)c1	-15	9	-30	21	-3
Cc1ccc(-c2nn(-c3ccccc3)cc2/C=C(\C#N)c2cccc(C#N)c2)o1	-1	37*	.	0	-4
C[C@@H]1CCCCO[C@@H](CN(C)S(=O)(=O)c2cccs2)[C@H](C)CN([C@@H](C)CO)C(=O)c2cc(NS(=O)(=O)c3ccc(F)cc3)ccc2O1	-2	.	.	.	.
COc1ccccc1NC(=O)N(C)C[C@H]1Oc2ncc(C#CC(C)C)cc2C(=O)N([C@@H](C)CO)C[C@@H]1C	-2	.	.	.	.
CCOC(=O)C(=CNc1ccc2c(c1)nnn2-c1ccc(Cl)cc1)C(=O)OCC	0	44*	8	-5	-2
C[C@H](CO)N1C[C@H](C)[C@H](CN(C)C(=O)c2cccc(F)c2)Oc2ncc(-c3cncnc3)cc2C1=O	1	.	.	.	.
CC1CCCCC1NC(=O)CN1c2cccc3cccc(c23)S1(=O)=O (configuration not stated)	.	44*	0	-2	2
CCOc1cc(N2CCOCC2)c(OCC)cc1NC(=O)c1cc(C)cc(C)c1	-2	27	1	-1	-17
O=C(Nc1nc2n(n1)C(c1ccccc1)CC(c1ccc(Cl)cc1)N2)c1ccco1 (configuration not stated)	4	0	5	20	1
Cc1cccc(C)c1NC(=O)COC(=O)c1ccc2c(c1)OCO2	2	3	0	2	1
CCOC(=O)C1=C(c2ccccc2)N=c2s/c(=C\c3ccc(O)cc3)c(=O)n2C1c1cccs1 (configuration not stated)	7	-7	-36	35*	-3
CCNC(=O)C[C@H]1CC[C@@H]2[C@H](COC[C@H](O)CN2Cc2ccc(Cl)c(Cl)c2)O1	10	.	.	.	.
Cc1cc(/C=N/NC(=O)Cn2c3ccccc3c(=O)c3ccccc32)c(C)n1-c1ccccc1	-1	.	-20	45*	-1
COc1ccc(-c2nc(C#N)c(NCc3cccnc3)o2)cc1OC	.	42*	-2	2	-1
O=C(NC(=S)Nc1nc(-c2ccccc2)cs1)c1cccs1	-1	-3	-6	4	-4
Cc1ccc(S(=O)(=O)Nc2cccc3cccnc23)cc1	50*	.	11	1	-5
CCCc1sc(N/N=C/c2ccccn2)nc1-c1ccc(F)cc1	67*	-3	.	-3	-2
SMILES	ARNT-TACC3 inh	Neddyl block	sPLA2-III inh	NadD block	DAGLB inh
CO[C@@H]1CN(C)C(=O)c2cc(NC(=O)Cc3ccccc3)ccc2OC[C@H](C)NC[C@H]1C	-3	.	.	.	.
COc1ccc(-n2c(SCC(=O)Nc3ccc(NC(C)=O)cc3)nc3ccccc3c2=O)cc1	-7	4	2	1	0
C[C@H](CO)N1C[C@H](C)[C@@H](CN(C)C(=O)Nc2ccc(C(F)(F)F)cc2)OCCCC[C@H](C)Oc2ccc(NC(=O)Nc3ccc(F)cc3)cc2C1=O	4	.	.	.	.
Cc1noc(C)c1S(=O)(=O)N(C)C[C@H]1Oc2ccc(NS(=O)(=O)c3cn(C)cn3)cc2CC(=O)N([C@H](C)CO)C[C@@H]1C	3	.	.	.	.
O=C(NCC[C@@H]1CC[C@@H](NS(=O)(=O)Cc2ccccc2)[C@H](CO)O1)C1CCC1	-2	.	.	.	.
NC(=S)N/N=C/c1ccccc1OC(=O)c1cc2ccccc2oc1=O	51*	19	13	2	1
O=C(N/N=C/c1ccc(O)cc1O)c1ccncc1	74*	0	-2	-2	4
CCN(CC)c1ccc(/C=C2\C(=O)N(c3nnc(C)c(=O)[nH]3)N=C2C)cc1	60*	5	12	16	18
